Screens: PubChem BioAssay, National Center for Advancing Translational Sciences (NCATS)
HTT ATP protect = cytoprotection in Huntington HTT-Q103 PC12 cell model | 230,000 compounds, 0.14% hits | PC12 HTT-Q103 induced, cytoprotection, ATP luminescence, 40 h | Potency, µM (doses to about 56.4 µM), for the others: cytoprotection (ATP increase), actives largely listed as activators; note: % of control where 0% means no effect; nearly all actives have a fitted effect of over 45% in size
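Readout: ATPlite luminescence (ATP level). Model: stable PC12, inducible Htt exon1 Q103-GFP. Inducer: tebufenozide, 100 nM final. Compounds: dose series. No G418 in medium.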
Tau fibril FP = tau fibrillization inhibition (FP); P10636; K18 P301L tau heparin fibrillization, Alexa594 FP, 6 h; Potency, µM (titrated, usually from 57.7 µM), for the others: at the highest dose activity, negative = inhibition, hits mostly inhibitors; 280,000 compounds, 0.39% hits; note: % is set by controls: 0 for no effect and ±100 for the full control effect; nearly all actives have a fitted effect of over 55% in size
Target sequence (P10636 561-689 P618L limits assumed): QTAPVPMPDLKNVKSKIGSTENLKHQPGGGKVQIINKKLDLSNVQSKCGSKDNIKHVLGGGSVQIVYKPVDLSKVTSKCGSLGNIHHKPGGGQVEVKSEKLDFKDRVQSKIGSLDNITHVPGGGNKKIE
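Quantitative HTS format: compounds meet 15 uM recombinant K18 P301L tau and Alexa 594-tau tracer in 100 mM sodium acetate pH 7; 20 uM heparin triggers fibrillization at 37 C over 6 hr; FP gives the signal.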
HttQ103 aggreg = inhibitors of mutant huntingtin aggregate formation in PC12 cells; AID 1688; Potency, µM (doses to about 46.1 µM), without a hit: at the highest dose activity change, negative = inhibition, usual class: inhibitors; PC12 HttQ103-GFP aggregates, Acumen cytometry, 40 h; 220,000 compounds, 1.1% hits; note: % is set by controls: 0 for no effect and ±100 for the full control effect; nearly all actives have a fitted effect of over 60% in size
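Steps: seed 1500 PC12 HTTQ103-GFP cells/well; add tebufenozide, 100 nM final; add compound titration; add ATPLite reagent; quantify GFP aggregates by laser scanning cytometry.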
Tau ThT inhib = inhibitors of human tau fibril formation, thioflavin T binding; P10636; recombinant tau K18 P301L, heparin-induced fibrillization, ThT fluorescence; Potency, µM (series often up to 57.4 µM), for the others: at the highest dose activity, negative = inhibition, usual class: inhibitors; 270,000 compounds, 2.1% hits; AID 1460; note: % is set by controls: 0 for no effect and ±100 for the full control effect; nearly all actives have a fitted effect of over 55% in size
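Using a mix of unlabeled (15 uM) and Alexa 594-labeled (0.24 uM) tau K18 P301L, heparin-triggered fibrillization over 6 hr at 37 C was scored by ThT fluorescence.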
Tau fluor counter = counter-screen for tau fibril formation inhibitors | tau K18 P301L Alexa594 fluorescence, heparin fibrillization | AID 1463 | 280,000 compounds, 0.93% hits | Potency, µM (doses to about 57.7 µM), without a hit: at the top dose activity change, negative = decrease; note: % is set by controls: 0 for no effect and ±100 for the full control effect; nearly all actives have a fitted effect of over 55% in size
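Human tau K18 P301L (15 uM unlabeled, 0.24 uM Alexa 594-labeled) in 100 mM sodium acetate pH 7 with 20 uM heparin, 6 hr at 37 C. ThT 30 uM added, 1 hr ambient; Alexa 594 FP and total fluorescence read at 555/632 nm.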
Numbers without * were called inactive; ? = inconclusive; / = not tested or not shown; [ ] = dose if it differs, or a comment. Most compounds without a hit are left out; they make up all but 3.7% or so of the library. Calls come from the whole dose curve; as a rule, active = well fitted curve in the direction sought with a large enough effect; inconclusive = small, poorly fitted or top-dose-only effect, or another doubt; inactive = no such curve, though single readings can be large; an effect the other way counts as inactive or inconclusive. Potency is the fitted concentration of half-maximal effect.

SMILES	HTT ATP protect	Tau fibril FP	HttQ103 aggreg	Tau ThT inhib	Tau fluor counter
CN(C(=O)Cc1ccc(Cl)c(Cl)c1)C(CN1CCCC1)c1cccc(N=C=S)c1 (stereo unspecified)	-83%	?	/	?	?
C[C@H]1COC2=C1C(=O)C(=O)c1c2ccc2c1CCCC2(C)C	-3%[10 µM]	?	17%[9.22 µM]	13µM*	-28%
CCOc1ccc(-c2nc3ccc(-c4nc5ccc(N6CCN(C)CC6)cc5[nH]4)cc3[nH]2)cc1	/	6%	/	2.8µM*	?
Nc1ccc(N)cc1	-110%	?	13%	14µM*	?
Cn1c(O)c(C=NC2CCCCC2)c(=O)[nH]c1=S	-16%[10 µM]	-5%	-11%[9.22 µM]	-5%	2%
O=C(O)C[C@H]1NCc2cc3ccccc3nc21	3%[10 µM]	/	/	/	/
Clc1ccc(-c2nc3ccc(Cl)cn3c2CN2CCOCC2)cc1	-17%[10 µM]	6%	?	-5%	3%
CN1c2ccc([N+](=O)[O-])cc2CC2(C(=O)NC(=O)N(c3ccc(Br)cc3)C2=O)C1c1ccccc1 (stereo unspecified)	10%[10 µM]	-1%	-26%	16µM*	-14%
C[C@@H]1O[C@@H](O[C@H]2C[C@@H](O)[C@]3(CO)[C@@H]4[C@@H](O)C[C@]5(C)[C@H]([C@@H]6COC(=O)C6)CC[C@@]5(O)[C@H]4CC[C@@]3(O)C2)[C@H](O)[C@H](O)[C@@H]1O	7%[1.9 µM]	/	/	/	/
O=C1C=C2C=CC3C[C@@]2(O1)C1CCCCN31 (stereo partly specified)	1.6µM*	-3%	/	?	-18%
CCCCC/C=C\C/C=C\C/C=C\C/C=C\CCCC(=O)NCC(=O)O	-23%	0%	-4%[4.2 µM]	?	-2%
CO[C@@H](C)[C@](O)(C(=O)OC1=CCN2CC[C@H](O)[C@H]12)C(C)C	-52%	/	/	/	/
O=C1C=C2C=C[C@H]3C[C@]2(O1)[C@@H]1CCCCN13	/	-5%	/	?	-17%
CCOP(=O)(OCC)C(O)c1ccccc1 (stereo unspecified)	13%[10 µM]	6%	-2%[9.22 µM]	5%	4%
Clc1cccc(/C=N\Nc2nccs2)c1	-16%	15%	-23%	?	18µM*[quencher]
Cc1nn(CCC#N)c2c1P(=S)(N1CCCC1)OC(c1ccc(F)cc1)=N2 (stereo unspecified)	-11%[10 µM]	?	8%	32µM*	-25%
COc1cccc2c1C(=O)c1c(O)c3c(c(O)c1C2=O)C[C@](O)(/C(C)=N\O)C[C@@H]3O[C@H]1C[C@H](N)[C@@H](O)[C@H](C)O1	-79%[10 µM]	/	/	/	/
CCCCCCCSc1cc(OC)c(CCN(C)C)cc1OC	-117%	5%	10µM*	?	-14%
Cc1ccc(O)cc1	-19%	5%	/	6%	1%
C=C(C)[C@H]1[C@H]2OC(=O)[C@@H]1[C@]1(O)C[C@H]3O[C@]34C(=O)O[C@H]2[C@]14C	-3%	/	/	/	/
C=C1C(=O)O[C@@H]2C[C@@H](C)[C@@H]3C=CC(=O)[C@@]3(C)[C@@H](OC(=O)CC(=O)O[C@H]3[C@@H]4C(=C)C(=O)O[C@@H]4C[C@@H](C)[C@@H]4C=CC(=O)[C@]43C)[C@H]12	-97%[10 µM]	8.9µM*	0.63µM*	2.8µM*	-18%
C[C@]12CC[C@@H]3c4ccc(O)c(O)c4CC[C@H]3[C@@H]1CC[C@@H]2O	/	?	/	14µM*	?
CC(C)c1ccc(N2C(=O)NC(=O)/C(=C/c3cnc(-c4ccccc4)nc3)C2=O)cc1	5%[10 µM]	?	6%	16µM*	-23%
CNc1ccc2oc(C[C@@H]3OC4(CC[C@@H]3C)O[C@H]([C@@H](C)C(=O)c3ccc[nH]3)[C@H](C)C[C@H]4C)nc2c1C(=O)O (stereo partly specified)	-208%	?	/	32µM*	?
CCCCC/C=C\C/C=C\C/C=C\C/C=C\CCCC(=O)Nc1ccc(O)cc1	?	?	/	?	14µM*[quencher]
SMILES	HTT ATP protect	Tau fibril FP	HttQ103 aggreg	Tau ThT inhib	Tau fluor counter
COc1ccc2c(c1O)-c1cccc3c1[C@H](C2)N(C)CC3	0%[1.9 µM]	/	/	/	/
CC(=O)O[C@H]1CC[C@H]2[C@@H]3CCC4=C[C@@H](C5SCCS5)[C@H](OC(C)=O)C[C@]4(C)[C@H]3CC[C@@]12C	14%[10 µM]	/	/	/	/
CCCCC/C=C\C/C=C\C/C=C\C/C=C\CCCC(=O)NCc1ccoc1	27%	?	/	22µM*	-12%
CCC1(CCSC(=N)N)C(=O)NC(=O)NC1=O	-23%[10 µM]	/	/	/	/
COc1ccc(Cn2c(N)c(C(=O)NCc3ccco3)c3nc4ccccc4nc32)cc1OC	-38%[0.074 µM]	?	?	14µM*	?
COc1ccc2c(c1OC)CN1CCc3cc4c(cc3[C@H]1C2)OCO4	-75%[17.1 µM]	/	-3%[20.6 µM]	/	/
COc1cc2c(cc1OC)[C@]13CC[N@+]4(C)CC5=CCO[C@H]6CC(=O)N2[C@@H]1[C@@H]6[C@@H]5C[C@]34O	16%[10 µM]	/	/	/	/
CC(C)[C@@]1(NC(=O)[C@H]2C[C@H]3c4cccc5[nH]cc(c45)C[C@@H]3N(C)C2)O[C@]2(O)[C@H]3CCCN3C(=O)[C@H](Cc3ccccc3)N2C1=O	8%[1.9 µM]	/	/	/	/
C[n+]1c(-c2ccccc2)cc(CCCCc2cc(-c3ccccc3)[n+](C)c(-c3ccccc3)c2)cc1-c1ccccc1	17%[10 µM]	3%	22µM*	-24%	9%
O=C(O)/C=C\c1ccc[c]([Sb](=[O])([OH])[OH])c1	2%[10 µM]	/	/	/	/
CCOC(=O)C1OC1(C)c1ccccc1 (stereo unspecified)	-5%	/	/	/	/
CN1C(=O)/C(=C/c2ccc(N3CCCCCC3)o2)C(=O)NC1=S	-12%[10 µM]	-2%	?	14µM*	-12%
C[n+]1c(/C=C\c2ccc(O)c3ncccc23)[se]c2ccccc21	-31%[10 µM]	/	/	/	/
CN(C)[C@@H]1C(=O)C(C(N)=O)=C(O)[C@]2(O)C(=O)C3=C(O)c4c(O)cccc4[C@@](C)(O)[C@@H]3C[C@@H]12	-15%	/	/	/	/
CN1C(=O)/C(=C\c2ccc(N3CCCCC3)o2)C(=O)NC1=S	-19%[10 µM]	-11%	-13%	?	-8%
CCCCC/C=C\C/C=C\C/C=C\C/C=C\CCCC(=O)Nc1ccc(O)cc1C	-44%	15%	/	?	?
C=CC1CC=CCC1 (stereo unspecified)	1%	/	/	/	/
Cc1ccccc1-n1c(/C=C/c2c(C)[nH]c3ccccc23)nc2ccccc2c1=O	/	?	/	?	4µM*[quencher]
C/C(=N\NC(=O)c1ccncc1)c1c(O)n(Cc2ccccc2)c(=O)[nH]c1=O	-11%[10 µM]	12%	-16%[9.22 µM]	?	-10%
